Test results taken from PubChem BioAssay (NCI).
Compounds without any hit were thinned out: in the full panel of roughly 79,000, 15% have a hit. Activity calls are given as the source filed them. No stated cut-off is given here; in the data, active means growth inhibition above about 70%; inactive means the rest.

Assays:
[1] = NCI Yeast Anticancer Drug Screen. Data for the rad50 strain (AID 155);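 further: 0% = growth of vehicle-only cultures of the same strain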; details: S. cerevisiae rad50 strain growth inhibition, hits give high values
How it was run: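 A DNA repair-deficient yeast mutant serves as the test organism; compound-induced growth inhibition is calculated against vehicle-treated cells.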

[2] = NCI Yeast Anticancer Drug Screen. Data for the mec2-1 strain (AID 157); details: S. cerevisiae mec2-1 strain, hits give high values
How it was run: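 Each compound was tested on mec2-1 yeast, a strain altered in DNA damage repair or cell cycle control. Growth inhibition is reported relative to vehicle.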

[3] = NCI Yeast Anticancer Drug Screen. Data for the sgs1 mgt1 strain (AID 161);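 further: 0% = growth of cultures given vehicle only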; details: S. cerevisiae sgs1 mgt1 strain, hits give high values
How it was run: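 Test agents were incubated with a DNA-repair-mutant yeast strain. Growth was then read and compared against vehicle-treated controls.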

[4] = NCI Yeast Anticancer Drug Screen. Data for the cln2 rad14 strain (AID 165);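 further: 0% = growth equal to vehicle treated cultures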; details: S. cerevisiae cln2 rad14 strain, hits give high values
How it was run: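 Test compounds were added to cln2 rad14 yeast cultures; inhibition of growth was then determined by comparison with vehicle treatment.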

[5] = NCI Yeast Anticancer Drug Screen. Data for the bub3 strain (AID 167); details: S. cerevisiae bub3 mutant strain, hits give high values
How it was run: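 Inhibition values come from growth of compound-treated mutant yeast normalised to vehicle-treated controls.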

[6] = NCI Yeast Anticancer Drug Screen. Data for the mlh1 rad18 strain (AID 175); details: S. cerevisiae mlh1 rad18 strain growth inhibition, hits give high values
How it was run: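 Inhibition values reflect reduced growth of mutant yeast versus vehicle-treated controls following compound exposure; the mutations affect DNA damage repair.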

[7] = at 5.0 µM (retest, dose inferred, filed as 0.5)
[8] = at 50.0 µM (retest, dose inferred, filed as 5.0)

Measured: growth inhibition

Cc1cc(NC(=S)SCc2ccc3c(c2)OCO3)ccc1Cl
inactive: [1]; [7] 31% | [2]; [7] 16% | [3]; [7] 44% | [4]; [7] 38% | [5]; [7] 52% | [6]; [7] 24%
active: [1]; [8] 98% | [1]; at 50.0 µM 91.5% | [2]; [8] 99% | [2]; at 50.0 µM 91.8% | [3]; [8] 98% | [3]; at 50.0 µM 91.5% | [4]; [8] 98% | [4]; at 50.0 µM 89.7% | [5]; [8] 99% | [5]; at 50.0 µM 91% | [6]; [8] 97% | [6]; at 50.0 µM 90.2%

CC(C)CCSc1ncnc2nc[nH]c12
active: [5]; at 50.0 µM 73.5%
inactive: [1]; [7] 1% | [1]; [8] 6% | [1]; at 50.0 µM 48.1% | [2]; [7] -5% | [2]; [8] 3% | [2]; at 50.0 µM 53.5% | [3]; [7] -1% | [3]; [8] 1% | [3]; at 50.0 µM 63% | [4]; [7] -4% | [4]; [8] 9% | [4]; at 50.0 µM 29.8% | [5]; [7] -2% | [5]; [8] 8% | [6]; [7] -1% | [6]; [8] 6% | [6]; at 50.0 µM 33.8%

Cn1ncc2c(Nc3cccc(Cl)c3)nc(Nc3cccc(Cl)c3)nc21
active: [1]; [8] 97% | [1]; at 50.0 µM 96% | [2]; [8] 98% | [2]; at 50.0 µM 94.2% | [3]; [8] 98% | [3]; at 50.0 µM 96.2% | [4]; [8] 97% | [4]; at 50.0 µM 95.4% | [5]; [8] 98% | [5]; at 50.0 µM 94.2% | [6]; [8] 97% | [6]; at 50.0 µM 95.7%
inactive: [1]; [7] 47% | [2]; [7] 18% | [3]; [7] 27% | [4]; [7] 11% | [5]; [7] -7% | [6]; [7] 32%

CC1=CC(=O)c2c(O)c3c(c(O)c2C1=O)C1C(O)C(C3=O)C23C(=O)c4c(O)c(C)cc(O)c4C(O)=C2C(=O)CC(O)C13 (stereo not given)
active: [1]; [8] 93% | [1]; at 50.0 µM 91.5% | [2]; [8] 98% | [2]; at 50.0 µM 93.3% | [3]; [8] 96% | [3]; at 50.0 µM 92.7% | [4]; [8] 97% | [4]; at 50.0 µM 91.3% | [5]; [8] 97% | [5]; at 50.0 µM 91.1% | [6]; [8] 96% | [6]; at 50.0 µM 91.8%
inactive: [1]; [7] -27% | [2]; [7] 7% | [3]; [7] -21% | [4]; [7] 14% | [5]; [7] 12% | [6]; [7] 9%

OC1(c2ccccc2)CCN(c2c3ccccc3nc3ccccc23)CC1
inactive: [1]; [7] 0% | [1]; [8] 63% | [2]; [7] 3% | [3]; [7] 6% | [4]; [7] 5% | [4]; [8] 30% | [5]; [7] 0% | [5]; [8] 58% | [6]; [7] -2% | [6]; [8] 68%
active: [1]; at 50.0 µM 98.9% | [2]; [8] 75% | [2]; at 50.0 µM 99.5% | [3]; [8] 75% | [3]; at 50.0 µM 97.6% | [4]; at 50.0 µM 99% | [5]; at 50.0 µM 99.3% | [6]; at 50.0 µM 99.4%
